Bioassay records as filed in PubChem.
VACV Venus inh: inhibitors of vaccinia virus (Venus reporter) | Vaccinia virus Venus reporter expression, fluorescence | Potency, µM (titrated, usually from 36.5 µM), inactives show at the highest dose activity change, negative = inhibition, usual class: inhibitors | actives 0.46% (n = 330,000); calls by dose curve; tested in A549 cells; also: potency is read from the fitted curve at half-maximal effect; nearly all actives have a fitted effect of over 30% in size
FMDV inh: antivirals against foot and mouth disease virus. Potency, µM (highest dose often 57.9 µM), without a hit: top-dose activity change, negative = inhibition, hits mostly inhibitors. FMDV antiviral cell-based qHTS. actives 1.2% (n = 410,000); calls by dose curve; tested in HEK293T cells; also: read-out not given here; potency is read from the fitted curve at half-maximal effect; nearly all actives have a fitted effect of over 45% in size
LASV entry inh: inhibitors of Lassa virus binding or cell entry. Lassa virus pseudotype entry inhibition, cell reporter. Potency, µM (doses to about 37.9 µM), inactives show top-dose activity change, negative = inhibition, hits mostly inhibitors. actives 1.2% (n = 300,000); calls by dose curve; tested in HEK293 cells; also: potency is read from the fitted curve at half-maximal effect; nearly all actives have a fitted effect of over 50% in size
HCMV inh: inhibitors of human cytomegalovirus. HFF cells, HCMV-luciferase reporter, 72 h; active compounds read low. activity change, negative = inhibition, % at 57.5 µM. actives 4.5% (n = 410,000); in the data active = activity change below about -60%; inconclusive = no clear call, values can overlap the other calls; inactive = above about -39%
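Steps: HFFs plated, 16 h 37C; compounds added; HCMV-luciferase added to MOI 1 PFU/cell; 72 h 37C; OneGlo reagent, 5 min room temperature; luminescence read, normalized to controls.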
VACV mCherry inh: vaccinia inhibition (mCherry reporter) | Vaccinia virus mCherry reporter infection, fluorescence | Potency, µM (titrated, usually from 36.5 µM), without a hit: top-dose activity change, negative = inhibition, usual class: inhibitors | actives 0.63% (n = 310,000) | AID 720579; calls by dose curve; tested in A549 cells; also: potency is read from the fitted curve at half-maximal effect; nearly all actives have a fitted effect of over 35% in size
Marburg entry inh: blocks Marburg virus binding to or entry into cells; Potency, µM (doses to about 37.8 µM), inactives show at the top dose activity change, negative = inhibition, actives largely listed as inhibitors; Marburg virus pseudotyped entry inhibition, cell reporter; AID 540276; actives 1.8% (n = 300,000); calls by dose curve; tested in HEK293 cells; also: potency is read from the fitted curve at half-maximal effect
The depositor's hits bear a star; i = inactive; ? = inconclusive; nt = no result shown; + = active, no number; [ ] = remark or other dose. Only some compounds are listed: those with a hit (about 6.5% of all), similar ones and a draw of the others. % is scaled to controls: 0 for no effect and ±100 for the full control effect.

SMILES | VACV Venus inh | FMDV inh | LASV entry inh | HCMV inh | VACV mCherry inh | Marburg entry inh
O=C(NCC1CCCO1)c1cc2c([nH]c3ccccc32)c(-c2cccc(Br)c2)n1 (stereo unspecified) | ? | ? | nt | -72* | ? | nt
CC(O)(c1cccc(F)c1)c1nc(-c2ccc(S(C)(=O)=O)cc2)cs1 (stereo unspecified) | -12% | ? | nt | -2 | -2% | nt
CCOC(=O)c1[nH]c(C=O)c(C(=O)OCC)c1C | 3% | 16% | ? | -96* | 1% | ?
CC1CCCN(c2nc3c(c(=O)[nH]c(=O)n3C)n2Cc2ccccc2Cl)C1 (stereo unspecified) | ? | -22% | nt | -82* | -23% | nt
CC(C)(C)C(=O)N1CCN(c2ccc(NC(=O)c3ccc4c(c3)OCCO4)cc2)CC1 | -14% | 32µM* | ? | -68* | -22% | ?
CCCC[C@]12Cc3cc(C#N)ccc3[C@H](O1)c1c(c3cc(F)ccc3oc1=O)O2 | nt | nt | nt | nt | nt | 29%[14.2 µM]
CCOC(=O)c1c(C)oc2nc(C)nc(N3CCN(c4ccccc4)CC3)c12 | -27% | 28µM* | -12%[46.1 µM] | ? | -25% | nt
O=C(C[n+]1ccccc1Cl)c1ccc(O)c(O)c1 | -5% | nt | nt | nt | 41% | nt
Cc1cnc(CNc2ncncc2-c2c(C)noc2C)cn1 | nt | -7% | nt | nt | nt | nt
Cc1cccc(C)c1NC(=O)C(C1CC1)N1C(=O)C(=O)c2ccccc21 (stereo unspecified) | nt | nt | nt | -7 | nt | nt
CCCNC(=O)CN1C(=O)CSc2ccc(S(=O)(=O)N3CCC(C)CC3)cc21 | 5% | -3% | nt | -4 | -11% | 7%[46.1 µM]
O=C(NCC1CC1)c1ccc2sc([C@H]3C[C@H](O)[C@@H](CO)O3)nc2c1 | -11% | -2% | nt | -102* | -10% | nt
C=CCOC(=O)[C@H](C#N)c1nc2ccccc2nc1N1CCC(C(=O)OCC)CC1 | nt | nt | nt | nt | nt | -4%
O=[N+]([O-])c1ccc(N2CCCC(C(F)(F)F)C2)c2ccncc12 (stereo unspecified) | 7.9µM* | ? | ? | -12 | 2.8µM* | ?
COc1ccccc1-c1cc(C(F)(F)F)nc(S(=O)(=O)CCCC(=O)Nc2cc(C)on2)n1 | ? | 13µM* | -3% | -96* | -23% | ?
FC(F)Sc1ccc(NC(=S)NCC2CCCCC2)cc1 | nt | 9% | -26% | -97* | nt | -26%
COc1ccc(C2Nc3ccccc3C(=O)N2Cc2ccco2)cc1 (stereo unspecified) | -9% | nt | nt | nt | i | nt
COc1ccc(-n2c(=O)c3sc4ccccc4c3n(Cc3ccccc3C)c2=O)cc1OC | 1% | -20% | -8%[46.1 µM] | 9 | 3% | 0%[46.1 µM]
CN(C)S(=O)(=O)c1cccc(NC(=O)CNc2cccc(S(=O)(=O)N3CCCCC3)c2)c1 | ? | -6% | nt | -81* | ? | nt
Cc1cccc(-n2c(-c3ccco3)nc3c(cnn3-c3ccc(F)cc3)c2=O)c1 | -7% | 0% | -31%[46.1 µM] | -65* | -25% | 4%[46.1 µM]
O=C1CN(C(=O)COC(=O)CNC(=O)c2ccc(Br)o2)c2ccccc2N1 | -16% | -5% | 2%[46.1 µM] | 25 | -5% | 1%[46.1 µM]
O=c1oc2ccccc2n1CSC1=NCCS1 | ? | 0% | ? | -62* | nt | -19%
CCC(/C=C1\Sc2ccc(OC)cc2N1CCO)=C\c1sc2ccc(OC)cc2[n+]1CCO | 24% | 18µM* | ? | -98* | 48% | ?
C=CCN1C(c2ccc(OCC)cc2)=CS/C1=C(\C#N)c1nnc2n1CCCCC2 | -21% | ? | ? | -60* | -23% | ?
COC(=O)c1c(NC(=O)C(Cl)Cl)sc2c1C(C(=O)OC)CC2 (stereo unspecified) | nt | ? | nt | -62* | nt | nt
SMILES | VACV Venus inh | FMDV inh | LASV entry inh | HCMV inh | VACV mCherry inh | Marburg entry inh
CCC(C)(C)c1ccc(OCCCC[n+]2ccccc2)c(C(C)(C)CC)c1 | nt | 32µM* | nt | -98* | nt | nt
CC(=O)OC1(c2ccccc2)CCN(C)CC1(C)C (stereo unspecified) | nt | 8% | nt | -80* | nt | nt
CC(=O)Oc1ccc(C(=O)COC(=O)CNC(=O)COc2ccccc2C)cc1 | -16% | nt | nt | nt | 7% | nt
Cc1ccc(NC(=O)Cn2nc(-c3ccccc3)nc(Cc3ccc(Cl)cc3)c2=O)cc1 | -1% | -9% | 21%[46.1 µM] | -20 | -12% | nt
CCOc1ccccc1NC(=O)C(=O)NCC(c1cccnc1)N1CCN(c2ccccc2)CC1 (stereo unspecified) | -15% | ? | -27%[46.1 µM] | -21 | ? | nt
CC(=O)Nc1ccc(NC(=O)c2cc([N+](=O)[O-])cc([N+](=O)[O-])c2)cc1 | -10% | -11% | -1%[46.1 µM] | -29 | -30% | 5%[46.1 µM]
O=C(CC1SC(=Nc2ccccc2)N(CCCO)C1=O)Nc1ccc(Cl)cc1 (stereo unspecified) | ? | 14µM* | ? | nt | nt | ?
Cc1cc(N/N=C/c2cccc(F)c2)nc(NCc2ccccc2)n1 | ? | 6% | ? | 8 | ? | 16µM*
COc1cc2c(cc1OC)CN(c1ccc([N+](=O)[O-])cc1C#N)CC2 | -19% | 32µM* | -17% | ? | -12% | ?
O=C(Nc1ccc(-c2csc(Nc3ccc(Cl)cc3)n2)cc1)c1cccc(C(F)(F)F)c1 | ? | 20µM* | nt | ? | ? | 0%
COCCNC(=O)C1(C)CCN(C(=O)c2cc(-c3cccs3)oc2C)C1 (stereo unspecified) | nt | nt | nt | -21 | nt | nt
CCOC(=O)C1=C(CN2CCOCC2)NC(=O)NC1c1cc(C)ccc1C (stereo unspecified) | -11% | nt | -15% | -32 | -16% | -15%
CCN=c1scc(-c2ccc3c(c2)NC(=O)CO3)n1N=C1CCCC1 | ? | ? | ? | -77* | ? | 4µM*
COC(=O)c1[nH]c2c(c1C)C(=O)CC(c1ccc(OC)cc1)C2 (stereo unspecified) | 4% | -6% | -18%[46.1 µM] | -19 | 1% | -4%[46.1 µM]
COc1cc(CN2CCCC(n3cc(C(=O)N4CCCCC4)nn3)C2)cc2c1OCO2 (stereo unspecified) | -4% | -7% | nt | nt | 0% | nt
N=c1n(CC(=O)c2ccc(Br)cc2)c2ccccc2n1Cc1ccccc1 | 11µM* | -12% | nt | -61* | ? | nt
COc1ccccc1-n1nc(-c2ccccc2)c2cnc3c(F)cc(F)cc3c21 | -11% | -4% | -13%[46.1 µM] | -2 | -8% | -7%[46.1 µM]
CC(=O)Nc1cccc(NC(=O)c2ccco2)c1 | nt | 10% | 7% | -19 | nt | -1%
COc1ccc(-c2nc3ccccc3s2)cc1NC(=O)c1ccc(F)cc1 | ? | 0% | 1%[46.1 µM] | 50 | ? | -4%[46.1 µM]
C=CCn1c(SCC(=O)NC2CCCC2)nc2c([nH]c3ccccc32)c1=O | -7% | 9% | -13% | -90* | -6% | 11%
